Rows were chosen to be rich in hits. Some 6.8% of all compounds tested hit in one or more screens of this group.
Spn MK inh: S. pneumoniae mevalonate kinase inhibition; purified MK, PK/LDH-coupled NADH absorbance 340 nm; inhibition, % at 10 µM; actives 0.48% (n = 65,000);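 active = ranked among the strongest by inhibition in the single 10 µM screen, a fixed top-ranked set picked for dose follow-up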
Spn DPM-DC inh: S. pneumoniae DPM-DC inhibition. AID 556. actives 0.49% (n = 65,000). calls only at 10 µM. purified DPM-DC, PK/LDH coupled NADH fluorescence;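 active = the 320 compounds with the highest percent inhibition in the single-dose primary screen, excluding strongly autofluorescent ones, cut at about 32% in these data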;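 also: kinetic rate of NADH fluorescence loss reporting ADP formed by the decarboxylase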
Autofluor 339: intrinsic fluorescence of library compounds, ex339/em460 – biochemical, MLSMR library, data from DPM-DC assay, artefact control, profiling panel; compound autofluorescence, ex339/em460 nm, NADH buffer; hits give high values; 1 = no-compound wells, NADH background; actives 5.5% (n = 65,000); fluorescence fold increase at 10 µM;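 active = at 10 µM, mean starting fluorescence two-fold or more over control wells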;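 also: signal is the first read of a kinetic run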
PMK inhibit: blocks S. pneumoniae phosphomevalonate kinase; AID 539; purified PMK, PK/LDH-coupled NADH absorbance 340 nm; inhibition, % at 10 µM; actives 0.49% (n = 65,000);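 active = top-ranked compounds by inhibition in the single 10 µM screen, taking a fixed number of the strongest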;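 also: 0% = full reaction with DMSO carrier and 100% = background rate without enzyme reaction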
A340 absorber: compounds absorbing at 340 nm; fold change at 10 µM; compound absorbance at 340 nm, fold over control; 65,000 tested, under 10 active;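 active = at 10 µM dose, initial 340 nm absorbance at least 2 fold that of control wells; inactive = change under 2 fold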;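 also: initial absorbance extrapolated from kinetic A340 decline of NADH oxidation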
NADH coupling: blocks coupling enzymes of NAD/NADH assays; coupled PK/LDH NADH assays, four targets; IC50, µM (titrated, usually from 10 µM), inactives show at the top dose inhibition; AID 774; actives 0.02% (n = 65,000);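 active = single-dose screening hits from any of four coupled enzyme assays that gave an IC50 when retested across doses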;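 also: the DPM-DC format reads NADH fluorescence rather than 340 nm absorbance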
The depositor's hits bear a star; i = inactive; . = no result given; + = active, no number.

SMILES	Spn MK inh	Spn DPM-DC inh	Autofluor 339	PMK inhibit	A340 absorber	NADH coupling
CCN(CC)c1ccc2c(Cl)c(Br)c(=O)oc2c1	4	i	1.5	0	1	1%
COC(=O)C1=CN(C2CC2)C=C(C(=O)OC)C1c1ccccc1OC	4	.	3.8*	8	1	6%
S=C(NCC1CCCO1)n1nnc2ccccc21 (centres undefined)	6	i	1.1	2	1	2%
Cc1n[nH]c(C)c1-c1nc2ccccc2[nH]1	3	i	1	10	1	4%
CCOC(=O)C1CCN(C(=O)Nc2ccc3nc(-c4ccco4)c(-c4ccco4)nc3c2)CC1	20	i	1.7	0	1.1	15%
COc1ccc2[nH]c(C(=O)O)c(CCC(=O)O)c2c1	7	i	2.5*	5	1.1	10%
CCC(C)NC(=O)Cn1cnc2sc(C)cc2c1=O (centres undefined)	6	i	1	12	1	6%
O=C(c1cc2ccccc2oc1=O)N1CCCN(C(=O)c2cc3ccccc3oc2=O)CC1	0	i	1.4	16	1.1	5%
Cc1cc(C)c(S(=O)(=O)N2CCN(C)CC2)c(C)c1	6	i	1	6	1	6%
COCCn1c(C)cc(C(=O)COc2nc3ccccc3nc2C)c1C	9	+	1.1	13	1.1	18%
CC(C)OC(=O)[C@H]1[C@H](c2ccc(Cl)cc2)[C@@](C#N)(C(N)=O)[C@@H]2C=CC(C(N)=O)=CN21	0	i	1.1	3	1.1	3%
Cc1cc(C)nc(SCc2nnc(SCC(=O)N3CCCc4ccccc43)o2)n1	8	i	1.2	2	0.98	3%
CCS(=O)(=O)NCc1csc(C)n1	4	i	1.1	13	0.97	6%
CCCCOC(=O)Nc1cc(OC)c(Cl)cc1OC	3	i	0.99	2	1.1	2%
N#Cc1c(-c2cccs2)cc(-c2cccnc2)nc1N	0	.	3.8*	3	1.1	2%
Cc1ccc(-c2noc(CCC(=O)NCCN3CCc4ccccc4C3)n2)cc1	0	i	1.1	25*	1	8%
Cc1sc2c(c1C)c(=O)n(-c1ccccc1)c1nnc(C)n21	0	i	1.1	0	1.1	0%
Cc1nc(SC2C=CS(=O)(=O)C2)n[nH]1 (centres undefined)	0	i	1	11*	0.96	4%
CCN(CC)c1ccc2c(c1)oc(=O)c1c(Cl)cc(=O)oc12	8	i	1.7	1	1.1	9%
O=C(c1ccc(Cn2cc(Br)cn2)o1)n1cccn1	7	i	1.5	0	1	2%
CCCCn1c(=O)n(C)c(=O)c2c(C(F)(F)F)cc(-c3ccncc3)nc21	0	.	2.1*	12	1.1	6%
O=C(Nc1cccnc1)c1coc(=O)c2ccccc12	5	i	1.5	11	1	10%
COc1cc(C(=O)NCCC(=O)NCCN2CCCCCC2)cc(OC)c1OC	0	i	1.1	20	0.99	7%
N#Cc1c(-c2ccco2)c2c([nH]c1=S)CCCC2	14	i	1.1	16	1	14%
CCCSc1nc(C)c(CC(=O)O)c(=O)[nH]1	0	i	1.1	10	1	3%
SMILES	Spn MK inh	Spn DPM-DC inh	Autofluor 339	PMK inhibit	A340 absorber	NADH coupling
CCOc1nc(-c2ccccc2)ccc1-c1noc(COc2ccccc2)n1	0	i	2.9*	8	1.1	3%
CCOC(=O)c1cc2ccc(OC(=O)c3ccco3)cc2oc1=O	9	.	3.7*	5	1.2	7%
CCOc1nc(-c2ccccc2)ccc1-c1noc(-c2cccnc2)n1	0	.	1.9	13	1	3%
CCNC(=O)N(C(=O)NCC)n1c(C)nnc1C	0	i	1	1	0.99	1%
COc1cc2cc(CN(CCCO)S(=O)(=O)c3ccccc3Cl)c(=O)[nH]c2cc1OC	8	.	3.5*	25*	1.1	17%
NC(=O)c1nsc(C(=O)N(CC(=O)NCc2ccc3c(c2)OCO3)C2CCCC2)c1N	8	i	2.1*	.	1	9%
Cc1cc(-n2c(=O)c(C#N)cc3c(=O)n4ccccc4nc32)no1	9	.	3.8*	16	1.1	13%
O=C1c2ccccc2NC(c2ccncc2)N1c1ccccn1 (centres undefined)	0	.	2.1*	0	1.1	0%
O=C(O)C1CCN(C(=O)COc2ccc3c4c(c(=O)oc3c2)CCC4)CC1	14	i	3.2*	16	1.1	18%
Clc1cccc(Nc2ncnc3c2cnn3-c2ccccc2)c1	1	i	2.1*	6	1	2%
CC(=O)Nc1nc2c(c3c1c(=O)oc1ccccc13)CCCCC2	8	i	1.2	0	1	3%
O=C(O)c1ccccc1C(=O)NCc1ccccc1	11	i	0.94	0	1.1	4%
O=C(NCc1cn2ccccc2n1)c1ccccc1	52*	i	1	12	0.99	21%
CCCCC(CC)C(=O)NCCCN1CCN(CCCNC(=O)C(CC)CCCC)CC1 (centres undefined)	9	i	1.1	13	1	7%
COc1ccc(CCNC(=O)CN2CCCc3ccccc32)cc1OC	0	i	1	9	1	3%
CCCSc1nc(N2CCCC2)c2c(c1C#N)CC(C)(C)OC2	1	i	1.2	1	1.1	1%
COc1ccc(-n2nc(C(=O)NCC(=O)NCC3CCCO3)c3ccccc3c2=O)c(OC)c1 (centres undefined)	5	i	1.1	3	1	3%
COc1ccc(N2CCN(C(=O)c3cn(C)c(=O)c4c3c3ccccc3n4C)CC2)cc1	2	i	1.3	12	1.1	5%
CSc1ccc(-c2c(C#N)c(N)nc3c2CCCC3)cc1	7	.	3.7*	10	1.1	9%
CCOC(=O)c1c(NC(=O)c2ccco2)sc(C(=O)N2CCCC2)c1C	3	i	1.2	0	1.1	1%
COCCN1CC(O)=C(c2nc3ccccc3c(=O)[nH]2)C1=N	8	.	3.7*	0	1.1	4%
O=C1c2ccccc2NC2CCCCCN12 (centres undefined)	9	.	3*	13	0.99	3%
COc1cc(NC(=O)c2ccc(-c3ccc(Br)cc3)o2)ccc1NC(=O)C(C)C	5	.	3.8*	4	1.1	5%
COc1ccc(-c2ccc(-c3nnc(-c4ccncc4)o3)cc2)cc1	12	+	2.4*	15	1	9%
COc1ccc(CCNC(=O)CSc2nnc(-c3ccc(F)cc3)o2)cc1OC	3	i	1.1	0	1	1%
CCOc1ccccc1NC(=O)CCSc1nc2n[nH]c(C)c2c(=N)n1-c1ccccc1Cl	8	i	1.3	21	1	13%
Cn1c2ccccc2c2cnn(CC(=O)N3CCN(c4ncccn4)CC3)c(=O)c21	2	i	1.4	25*	1.1	9%
